Source: the OligoGym collection

target: DHCR7; test: pooled miR-30 sensor sort-seq; sequence = guide strand; details: shRNA
Note: reference of the scale not given here.

Sequence	sensor-assay potency score (higher = more potent)
TTGCTGTGGTGCCTCTGCCCAT	-1.54
TGAAGTCAAACCACTTCCCGAT	-0.223
TTGAAGTCAAACCACTTCCCGA	-0.639
TAGTTGTAAAAGAAATTGCCTG	-0.825
ATGGTCTTCAGGTACCAGGTTT	-0.879
TACTTGTTCACAACCCCTGCAG	-0.0403
AAGTAGTAGACGATGAAGGGGG	0.135
TACAGAAGCACCTGGAAGGTGA	0.0614
TGAATTTGCAGTCTCTGGCGCT	0.0615
AACAGCTTGAAGTCAAACCACT	-1.51

target: DHPS; test: as above; details: shRNA

Sequence	sensor-assay potency score (higher = more potent)
TGATGTAAACAGCGTAGTCGGC	-0.353
TCGGGCGGCAACGTCGAGCTGT	-0.875
TTCCAGCTTCTTCTCGATCATG	-1.22
TAGCTGACCAAAAAGTAGGGGA	0.0141
TCGAGCTGTGCTTTAGCACGGC	-0.48
TTGATGTAAACAGCGTAGTCGG	-0.879
TATTGATCCCGTTCTCCCGGAG	-0.362
TAAACAGCGTAGTCGGCCCCGT	-0.782
TATCCCAGGAAAATGGTGCAGC	-0.649
TTGACTTGCTGTACAGCGCGCC	0.283
TAGGAATGGAAGAAGATCATGT	0.621
TTTCCGATCCTATTGATCCCGT	-0.549
TAATACACGGACTCTGGGTTGT	-0.152
TTCTTCTCGATCATGGCATTGA	-0.43
TGAGGTTGGATGTATATCCCAG	-0.155
ATTGACTTGCTGTACAGCGCGC	-0.633
TTGCTGTACAGCGCGCCCGAAG	-1.67
TACGTCCACCATGTTGTGCTGC	-0.635
TTGTGCTGCACAAGGTAGCGAA	-0.894
TTGGTTGCTTGGAAGCCGGTGG	-0.209
TGTGTTGATGTAAACAGCGTAG	-0.876
TTCTGCTCCATCACCATCTGGT	0.0359
TCTTCATCCTGTGACAGTGGTT	-0.839
AAAGGTTTCAGCCACAAGCAGG	-1.41

target: DHX35; test: as above; details: shRNA

Sequence	sensor-assay potency score (higher = more potent)
TTCATTCGTAGAGACATGCTTG	0.0862
TTGAAACTTGACAAGAAGCTTT	0.0953
TAAGGGTTGTAAACAACCGTTG	-0.768
TAACACAAAACAGCGCACGAGT	-0.967
TAGATAAAAGATATCCACCGGA	-0.104
TAGACTGAGGCAACTTGTCAAA	-1.05
